# Reference: paper PMC3737563, “Investigation of DNA sequence recognition by a streptomycete MarR family transcriptional regulator through surface plasmon resonance and X-ray crystallography”
# Molecular target: T1, SCO3205 (MarR family regulator) (Streptomyces coelicolor, UniProt Q9KYU1 1-163)
# T1 sequence: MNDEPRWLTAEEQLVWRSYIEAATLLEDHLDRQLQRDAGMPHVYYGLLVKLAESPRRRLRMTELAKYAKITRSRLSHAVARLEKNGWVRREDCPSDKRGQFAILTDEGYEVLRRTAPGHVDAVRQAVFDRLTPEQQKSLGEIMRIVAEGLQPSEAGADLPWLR
# Experiment: SPR (ReDCaT); 100 nM SCO3205 dimer; HBS-EP+ buffer: 10 mM HEPES pH 7.4, 150 mM NaCl, 3 mM EDTA, 0.05% (v/v) surfactant P20; 20 C; Biacore T200, ReDCaT SA chip; high values mean tight binding
# Details: protein: recombinant; tags: N-terminal His tag plus TEV site, not removed; chain copies: 2; label: biotin linker S6 hybridised to overhang; dsDNA, one strand shown
row,Sequence,binding signal
1,ACTCCAATACTTGAACTCTCAATCTTTACGTGCC,110 %Rmax
2,ACTCCAATACTTGAACTCTCAATCTTTACGTG,108 %Rmax
3,ACGGCACGTAAAGATTGAGAGTTCAAGTATTGGAGT,110 %Rmax
4,ACGGCACGTAAAGATTGAGAGTTCAA,4.7 %Rmax
5,ACGCCGATTTTGTTTAATGTTCAAGG,81 %Rmax
6,ACTCCAATACTTGAACTCTCAATC,92.7 %Rmax
7,ACTCCAATACTTGAACTCTC,7.8 %Rmax
8,AAGAAGTTCAAGCTTCAACCAAAA,95.2 %Rmax
9,ACTCCAATACTTGAACTCTCAATCTTTACG,119 %Rmax
10,ACGCCGATTTTGTTTAATGTTCAA,29.9 %Rmax
11,TACTTGAACTCTCAATCTTTACGTGCCGT,113.9 ± 0.424 %Rmax
12,ACTCCAATACTTGAACTCTCAATCTTTAC,115.8 ± 0.283 %Rmax
13,CGAGACGGTTCCTTGAACATTAAA,22 %Rmax
14,GACCTGTTCAAAGCTCAAGCAGAA,48.5 %Rmax
15,CGAGACGGTTCCTTGAACATTAAACAAAATCG,108 %Rmax
16,ACTCCAATACTTGAACTCTCAATCTTTA,115 %Rmax
17,TTGATGTTGAATGTTCAACCAGTC,118 %Rmax
18,CATGGCTACTCCAATACTTGAACTCTCAA,35.7 ± 0.566 %Rmax
19,ACGCCGATTTTGTTTAATGTTCAAGGAACC,117 %Rmax
20,ACGGCACGTAAAGATTGAGAGTTCAAGTAT,87.9 %Rmax

row,Sequence,binding signal
1,ACGGCACGTAAAGATTGAGAGTTCAAGTATTGGA,116 %Rmax
2,CAATACTTGAACTCTCAATCTTTA,101 %Rmax
3,ACTCCAATACTTGAACTCTCAATCTTTACGTGCCGT,115 %Rmax
4,CGAGACGGTTCCTTGAACATTAAACAAAATCGGCGT,108 %Rmax
5,CGAGACGGTTCCTTGAACATTAAACAAA,68.4 %Rmax
6,ACGCCGATTTTGTTTAATGTTC,5.1 %Rmax
7,ACTCCAATACTTGAACTCTCAA,41.3 %Rmax
8,ACGGCACGTAAAGATTGAGAGTTCAAGT,80.4 %Rmax
9,TCAATCTACGCCGATTTTGTTTAATGTTC,5 %Rmax
10,ACTCCAATACTTGAACTCTCAATCTT,116 %Rmax
11,ACGCCGATTTTGTTTAATGTTCAAGGAAC,109.7 ± 0.566 %Rmax
12,ACGCCGATTTTGTTTAATGTTCAAGGAA,94 %Rmax
13,CGAGACGGTTCCTTGAACATTAAACAAAAT,102 %Rmax
14,ACGCCGATTTTGTTTAATGTTCAAGGAACCGTCT,118 %Rmax
15,ACTCTCAATCTTTACGTGCCGTCAATCTA,3.05 ± 0.354 %Rmax
16,ACGCCGATTTTGTTTAATGTTCAAGGAACCGT,110 %Rmax
17,ACGGCACGTAAAGATTGAGAGTTCAAGTATTG,112 %Rmax
18,CGAGACGGTTCCTTGAACATTAAACAAAATCGGC,112 %Rmax
19,CGAGACGGTTCCTTGAACATTAAACA,68.6 %Rmax
20,TTTTGTTTAATGTTCAAGGAACCGTCTCG,127.2 ± 0.636 %Rmax
